Reference: PubChem BioAssay (EPA / NIEHS)
Records with an inconclusive call do not appear. Activity calls are given as the source filed them. How the source made its calls: active means hit-call score of the fitted dose curve at least 0.9, where 1 is the maximum; inconclusive means response in the unintended direction; inactive means score below 0.9.

Columns and labels:
[1] = TOX21_p53_BLA_p2_viability: Viability Assessment in the Tox21 HCT-116 p53 Agonism Beta-lactamase Assay, Phase 2 (AID 2283591);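 further: compound exposure lasted 16 h at 37 °C; actives lower the ATP signal meaning cytotoxicity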
Outline: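 HCT116 p53-bla cells, 4000/well, dosed after 5 h plating (217-fold dilution of DMSO stocks) and incubated 16 h at 37C. Viability taken as cellular ATP by CellTiter-Glo luminescence after 30 min RT; signal loss marks cytotoxicity.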

[2] = target: Cellular tumor antigen p53 (Homo sapiens) (UniProt P04637); assay: TOX21_p53_BLA_p2_ratio: Tox21 HCT-116 p53 Agonism Beta-lactamase Assay, Ratio, Phase 2 (AID 2283592)
Outline: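 In this cell-based reporter format, HCT116 cells were dosed with chemicals delivered from DMSO by 217-fold dilution and incubated 16 h at 37C. Emission at 460 and 530 nm after 2 h CCF4-AM loading provided the ratio, fitted upward versus DMSO.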

[3] = TOX21_p53_BLA_p3_viability: Viability Assessment in the Tox21 HCT-116 p53 Agonism Beta-lactamase Assay, Phase 3 (AID 2283593);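 further: cells exposed to compound for 16 h before reading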
Outline: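 HCT116 cells, 4000/well, dosed 5 h after plating by pin transfer (217-fold dilution from DMSO stock) and incubated 16 h at 37C, 5% CO2. Viability read as ATP luminescence with CellTiter-Glo after 30 min at room temperature.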

[4] = TOX21_p53_BLA_p4_viability: Viability Assessment in the Tox21 HCT-116 p53 Agonism Beta-lactamase Assay, Phase 4 (AID 2283597);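 further: hits lower the luminescence signal meaning cytotoxicity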
Outline: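 We seeded HCT116 p53 reporter cells at 4000/well and waited 5 h. We then added compounds in DMSO at a 217-fold dilution and incubated for 16 h. Viability was read as CellTiter-Glo luminescence after 30 min at RT.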

[5] = TOX21_p53_BLA_p5_viability: Viability Assessment in the Tox21 HCT-116 p53 Agonism Beta-lactamase Assay, Phase 5 (AID 2283600)
Outline: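 Compounds, pinned from DMSO at 217-fold dilution, were left on the cells for 16 h. The viability endpoint was ATP content measured by CellTiter-Glo luminescence, where falling signal reflects cytotoxicity.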

[6] = target: Cellular tumor antigen p53 (Homo sapiens) (UniProt P04637); assay: TOX21_p53_BLA_p3_ratio: Tox21 HCT-116 p53 Agonism Beta-lactamase Assay, Ratio, Phase 3 (AID 2283596)
Outline: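 HCT116 p53-bla cells (4000/well) given compound in DMSO (217-fold dilution) after 5 h, incubated 16 h at 37C. CCF4-AM substrate 2 h at room temperature; 460/530 nm emission ratio, gain fitted against DMSO.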

[7] = target: Cellular tumor antigen p53 (Homo sapiens) (UniProt P04637); assay: TOX21_p53_BLA_p5_ratio: Tox21 HCT-116 p53 Agonism Beta-lactamase Assay, Ratio, Phase 5 (AID 2283599)
Outline: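 HCT-116 p53-bla cells (4000/well) plated 5 h, dosed with compound (217-fold DMSO dilution) for 16 h at 37 C; CCF4-AM substrate 2 h at room temperature. Activity is the 460/530 nm emission ratio (405 nm excitation), fitted in gain-of-signal direction versus DMSO.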

[8] = target: Cellular tumor antigen p53 (Homo sapiens) (UniProt P04637); assay: TOX21_p53_BLA_p4_ratio: Tox21 HCT-116 p53 Agonism Beta-lactamase Assay, Ratio, Phase 4 (AID 2283601)
Outline: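 HCT-116 p53 beta-lactamase reporter cells (4000/well) preincubated 5 h, then compound (217-fold dilution of DMSO stock) for 16 h at 37C. CCF4-AM substrate added 2 h at room temperature; 460/530 nm emission ratio fitted upward versus DMSO.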

Measured: outcome

Chain of Cellular tumor antigen p53 (Homo sapiens) (P04637 whole entry, looked up): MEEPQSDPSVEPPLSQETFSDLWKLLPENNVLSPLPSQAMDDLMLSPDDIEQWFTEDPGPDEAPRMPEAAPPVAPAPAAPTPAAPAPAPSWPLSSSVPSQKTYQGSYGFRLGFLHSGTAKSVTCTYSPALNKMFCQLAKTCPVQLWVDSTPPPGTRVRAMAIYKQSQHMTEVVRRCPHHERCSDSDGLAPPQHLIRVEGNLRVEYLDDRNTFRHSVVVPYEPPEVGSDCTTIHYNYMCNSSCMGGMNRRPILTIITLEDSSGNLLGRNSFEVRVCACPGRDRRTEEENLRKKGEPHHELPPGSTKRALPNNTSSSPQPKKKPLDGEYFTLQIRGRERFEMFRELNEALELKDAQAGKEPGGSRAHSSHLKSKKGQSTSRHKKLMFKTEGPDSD

COc1cc(C[C@@H](C)N)c(OC)cc1Br
inactive: [1] | [2] | [3] | [4] | [5]

C[C@@H]1CN(C2CCC(C#N)(c3ccc(F)cc3)CC2)CC[C@]1(C(=O)O)c1ccccc1 (stereo partly specified)
inactive: [1] | [2] | [3] | [6] | [7] | [8]
